Test results from PubChem BioAssay (EPA / NIEHS).
Inconclusive results are not listed. The source made the active and inactive calls. The calls were made as follows, unless noted: active = hit-call score of the fitted dose curve at least 0.9, where 1 is the maximum; inconclusive = response in the unintended direction; inactive = score below 0.9.

Columns and labels:
[1] = TOX21_p53_BLA_p2_viability: Viability Assessment in the Tox21 HCT-116 p53 Agonism Beta-lactamase Assay, Phase 2 (AID 2283591);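 also: compound exposure lasted 16 h at 37 °C; actives lower the ATP signal meaning cytotoxicity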
Procedure, shortened: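 HCT116 p53-bla cells, 4000/well, dosed after 5 h plating (217-fold dilution of DMSO stocks) and incubated 16 h at 37C. Viability taken as cellular ATP by CellTiter-Glo luminescence after 30 min RT; signal loss marks cytotoxicity.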

[2] = target: Cellular tumor antigen p53 (Homo sapiens) (UniProt P04637); assay: TOX21_p53_BLA_p2_ratio: Tox21 HCT-116 p53 Agonism Beta-lactamase Assay, Ratio, Phase 2 (AID 2283592)
Chain of Cellular tumor antigen p53 (Homo sapiens) (P04637 whole entry, looked up): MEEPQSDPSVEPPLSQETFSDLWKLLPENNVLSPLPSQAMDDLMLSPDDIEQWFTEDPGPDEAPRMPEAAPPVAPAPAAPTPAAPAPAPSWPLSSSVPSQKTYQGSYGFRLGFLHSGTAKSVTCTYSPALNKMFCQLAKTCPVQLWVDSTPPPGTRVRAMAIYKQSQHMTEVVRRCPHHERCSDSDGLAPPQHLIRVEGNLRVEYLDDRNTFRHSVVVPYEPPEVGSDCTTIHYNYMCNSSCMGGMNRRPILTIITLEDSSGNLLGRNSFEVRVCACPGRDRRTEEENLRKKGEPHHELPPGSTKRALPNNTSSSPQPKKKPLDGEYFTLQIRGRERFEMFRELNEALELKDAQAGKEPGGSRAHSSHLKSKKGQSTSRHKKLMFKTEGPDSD
Procedure, shortened: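 Cleaved-to-uncleaved substrate ratio (460 vs 530 nm) measured in HCT116 cells with an inducible beta-lactamase reporter linked to p53 activity. Compounds incubated 16 h at 37C before 2 h room-temperature CCF4-AM loading.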

[3] = TOX21_p53_BLA_p3_viability: Viability Assessment in the Tox21 HCT-116 p53 Agonism Beta-lactamase Assay, Phase 3 (AID 2283593);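 also: cells exposed to compound for 16 h before reading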
Procedure, shortened: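 HCT116 cells, 4000/well, dosed 5 h after plating by pin transfer (217-fold dilution from DMSO stock) and incubated 16 h at 37C, 5% CO2. Viability read as ATP luminescence with CellTiter-Glo after 30 min at room temperature.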

[4] = target: Cellular tumor antigen p53 (Homo sapiens) (UniProt P04637); assay: TOX21_p53_BLA_p3_ratio: Tox21 HCT-116 p53 Agonism Beta-lactamase Assay, Ratio, Phase 3 (AID 2283596)
Procedure, shortened: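 Cells were seeded at 4000/well, rested 5 h at 37C, then dosed with DMSO compound solutions (217-fold dilution) for 16 h. CCF4-AM substrate was loaded for 2 h at room temperature, and the 460/530 nm emission ratio was fitted for gain of signal versus DMSO.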

[5] = TOX21_p53_BLA_p4_viability: Viability Assessment in the Tox21 HCT-116 p53 Agonism Beta-lactamase Assay, Phase 4 (AID 2283597);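 also: hits lower the luminescence signal meaning cytotoxicity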
Procedure, shortened: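 Viability is taken as cellular ATP: after 16 h compound exposure of HCT116 cells and a 2 h room-temperature CCF4-AM substrate step, CellTiter-Glo reagent is added and luminescence is measured 30 min later.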

[6] = target: Cellular tumor antigen p53 (Homo sapiens) (UniProt P04637); assay: TOX21_p53_BLA_p4_ratio: Tox21 HCT-116 p53 Agonism Beta-lactamase Assay, Ratio, Phase 4 (AID 2283601)
Procedure, shortened: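 HCT-116 p53 beta-lactamase reporter cells (4000/well) preincubated 5 h, then compound (217-fold dilution of DMSO stock) for 16 h at 37C. CCF4-AM substrate added 2 h at room temperature; 460/530 nm emission ratio fitted upward versus DMSO.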

[7] = TOX21_p53_BLA_p5_viability: Viability Assessment in the Tox21 HCT-116 p53 Agonism Beta-lactamase Assay, Phase 5 (AID 2283600)
Procedure, shortened: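 Viability is taken from cellular ATP content, measured by luciferase luminescence in the same wells after the beta-lactamase ratio read. Cells are seeded at 4000 per well and exposed to DMSO-dissolved compounds, diluted 217-fold, for 16 h.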

[8] = CCTE_Harrill_HTTr_Viability_MCF7: CCTE's 6-hour Cell Viability Assessment for the High-Throughput Transcriptomics (HTTr) Platform, in MCF-7 cells cultured in DMEM + 10% fetal bovine serum, Harrill Lab (AID 2284010; active = hit-call score of the fitted dose curve at least 0.9, where 1 is the maximum; inactive = score below 0.9)
Procedure, shortened: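 Eight-point concentration series, six-hour exposure. Propidium iodide exclusion imaged to assess membrane integrity as a cytotoxicity readout; bidirectional fitting was done with DMSO as negative control and activity baseline.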

[9] = CCTE_Harrill_HTTr_Apoptosis_MCF7: CCTE's 6-hour Apoptosis Assessment for the High-Throughput Transcriptomics (HTTr) Platform, in MCF-7 cells cultured in DMEM + 10% fetal bovine serum, Harrill Lab (AID 2284011; active = hit-call score of the fitted dose curve at least 0.9, where 1 is the maximum; inactive = score below 0.9)
Procedure, shortened: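 Cells are dosed with test chemicals at eight concentrations and imaged 6 hours later for caspase-3/7 activity using a green fluorogenic detection reagent. Activity is fitted in both directions against DMSO controls.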

[10] = target: Cellular tumor antigen p53 (Homo sapiens) (UniProt P04637); assay: TOX21_p53_BLA_p5_ratio: Tox21 HCT-116 p53 Agonism Beta-lactamase Assay, Ratio, Phase 5 (AID 2283599)
Procedure, shortened: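 HCT-116 p53-bla cells (4000/well) plated 5 h, dosed with compound (217-fold DMSO dilution) for 16 h at 37 C; CCF4-AM substrate 2 h at room temperature. Activity is the 460/530 nm emission ratio (405 nm excitation), fitted in gain-of-signal direction versus DMSO.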

[11] = target: Thyroid hormone receptor alpha (Rattus norvegicus) + Thyroid hormone receptor beta (Rattus norvegicus) (UniProt P18113+P63059); assay: TOX21_TR_LUC_GH3_Agonist_Followup: Tox21 GH3 Thyroid Hormone Receptor Agonism Luciferase Follow-Up Assay (AID 2283939)
Chain of Thyroid hormone receptor alpha (Rattus norvegicus) + Thyroid hormone receptor beta (Rattus norvegicus) (P63059 whole entry, looked up): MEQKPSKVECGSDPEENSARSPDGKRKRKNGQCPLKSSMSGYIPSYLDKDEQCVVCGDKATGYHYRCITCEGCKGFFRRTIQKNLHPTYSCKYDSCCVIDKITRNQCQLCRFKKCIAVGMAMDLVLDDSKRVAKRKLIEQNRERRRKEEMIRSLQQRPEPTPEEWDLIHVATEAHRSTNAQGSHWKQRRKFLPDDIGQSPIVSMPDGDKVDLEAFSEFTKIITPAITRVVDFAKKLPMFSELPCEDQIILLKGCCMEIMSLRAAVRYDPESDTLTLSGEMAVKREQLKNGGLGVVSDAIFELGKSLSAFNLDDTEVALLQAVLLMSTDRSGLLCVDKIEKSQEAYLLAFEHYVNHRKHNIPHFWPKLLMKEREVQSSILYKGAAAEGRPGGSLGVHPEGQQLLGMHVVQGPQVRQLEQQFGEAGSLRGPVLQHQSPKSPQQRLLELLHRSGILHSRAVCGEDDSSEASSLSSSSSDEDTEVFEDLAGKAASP
Chain of Thyroid hormone receptor alpha (Rattus norvegicus) + Thyroid hormone receptor beta (Rattus norvegicus) (P18113 whole entry, looked up): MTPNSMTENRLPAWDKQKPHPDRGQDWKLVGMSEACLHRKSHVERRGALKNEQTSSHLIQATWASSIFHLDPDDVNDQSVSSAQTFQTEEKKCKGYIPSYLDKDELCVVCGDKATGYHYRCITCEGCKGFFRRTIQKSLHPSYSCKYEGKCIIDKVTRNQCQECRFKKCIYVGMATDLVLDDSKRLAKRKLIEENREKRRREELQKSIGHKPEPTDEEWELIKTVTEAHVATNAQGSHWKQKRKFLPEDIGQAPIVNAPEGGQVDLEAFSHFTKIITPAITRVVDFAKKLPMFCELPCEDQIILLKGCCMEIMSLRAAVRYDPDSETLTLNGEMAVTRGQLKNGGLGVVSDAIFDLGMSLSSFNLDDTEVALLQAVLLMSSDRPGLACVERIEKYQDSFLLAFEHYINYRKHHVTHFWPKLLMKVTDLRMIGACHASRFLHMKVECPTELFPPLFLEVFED
Procedure, shortened: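 Agonist-mode confirmatory run: 15 concentrations (5 nM to 92 uM final) on GH3 rat pituitary cells, 24 h at 37C/5% CO2, T3 as positive control. Luminescence read with ONE-Glo after 30 min.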

THRA (gene 7067) = THRA (gene 7067) (UniProt P10827); assay: TOX21_TRA_COA_Agonist_Followup_ratio: Tox21 Thyroid Hormone Receptor alpha Agonism through Coactivator Recruitment Follow-Up Assay, Ratio (AID 2283948; active = hit-call score of the fitted dose curve at least 0.9, where 1 is the maximum; inactive = score below 0.9)
Chain of THRA (gene 7067) (P10827 whole entry, looked up, the tested form may be a part): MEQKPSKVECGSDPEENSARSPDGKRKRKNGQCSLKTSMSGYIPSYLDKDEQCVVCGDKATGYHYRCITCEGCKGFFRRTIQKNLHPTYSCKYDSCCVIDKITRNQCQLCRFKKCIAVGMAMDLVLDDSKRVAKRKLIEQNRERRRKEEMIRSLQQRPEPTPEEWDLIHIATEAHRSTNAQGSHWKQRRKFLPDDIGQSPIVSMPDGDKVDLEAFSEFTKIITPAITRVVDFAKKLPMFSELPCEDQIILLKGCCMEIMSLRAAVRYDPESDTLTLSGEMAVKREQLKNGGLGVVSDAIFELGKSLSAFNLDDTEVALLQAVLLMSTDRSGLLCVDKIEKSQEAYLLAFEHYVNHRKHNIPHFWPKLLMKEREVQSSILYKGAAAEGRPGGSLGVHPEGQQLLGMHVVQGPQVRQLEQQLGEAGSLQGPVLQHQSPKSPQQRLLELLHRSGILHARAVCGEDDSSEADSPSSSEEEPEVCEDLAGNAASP
Procedure, shortened: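 First, compound was incubated with 2.5 nM GST-TRα LBD in 0.10% BSA. Next, 200 nM fluorescein-SRC-2 and 2 nM Tb-anti-GST antibody were added. Finally, the 520:495 nm ratio was normalized to DMSO and T3 controls.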

THRB (gene 7068) [12] = target: THRB (gene 7068) (UniProt P10828); assay: TOX21_TRB_BLA_Agonist_Followup_ratio: Tox21 Thyroid Hormone Receptor beta Agonism Beta-lactamase (BLA) Follow-Up Assay, Ratio (AID 2283954)
Chain of THRB (gene 7068) (P10828 whole entry, looked up, the tested form may be a part): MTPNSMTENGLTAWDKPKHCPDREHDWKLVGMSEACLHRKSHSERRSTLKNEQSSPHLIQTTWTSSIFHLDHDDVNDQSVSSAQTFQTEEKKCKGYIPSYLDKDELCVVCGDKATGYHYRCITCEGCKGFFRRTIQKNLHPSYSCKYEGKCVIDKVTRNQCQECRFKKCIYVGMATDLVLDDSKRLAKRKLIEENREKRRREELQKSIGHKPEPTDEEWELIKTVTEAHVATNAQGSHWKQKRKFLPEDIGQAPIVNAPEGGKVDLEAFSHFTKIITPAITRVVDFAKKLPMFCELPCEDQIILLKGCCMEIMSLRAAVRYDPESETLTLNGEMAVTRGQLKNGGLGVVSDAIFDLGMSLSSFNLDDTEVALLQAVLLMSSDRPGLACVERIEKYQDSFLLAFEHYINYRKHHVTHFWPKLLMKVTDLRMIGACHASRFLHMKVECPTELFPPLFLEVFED
Procedure, shortened: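 Agonist mode: compounds (11-point, triplicate) incubated 18 h with HEK293T cells carrying GAL4-DBD/human TRβ-LBD and UAS-β-lactamase. Blue/green (460/530 nm) FRET ratio read after 2 h CCF4-AM loading; CellTiter-Glo viability run in the same plates.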

THRB (gene 7068) [13] = target: THRB (gene 7068) (UniProt P10828); assay: TOX21_TRB_COA_Agonist_Followup_ratio: Tox21 Thyroid Hormone Receptor beta Agonism through Coactivator Recruitment Follow-Up Assay, Ratio (AID 2283963; active = hit-call score of the fitted dose curve at least 0.9, where 1 is the maximum; inactive = score below 0.9)
Procedure, shortened: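 GST-TRb LBD 5.0 nM + 0.10% BSA + cpd; add fluorescein-SRC-2 200 nM / Tb anti-GST Ab 2 nM; TR-FRET ex 340, em 520:495; norm DMSO 0%, T3 100%.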

[14] = target: Retinoic acid receptor RXR-alpha (Homo sapiens) (UniProt P19793); assay: TOX21_TR_RXR_BLA_Agonist_Followup_ratio: Tox21 Thyroid Hormone Receptor beta Retinoid X Receptor alpha (RXRa) Agonism Beta-lactamase (BLA) Follow-Up Assay, Ratio (AID 2283968)
Chain of Retinoic acid receptor RXR-alpha (Homo sapiens) (P19793 whole entry, looked up): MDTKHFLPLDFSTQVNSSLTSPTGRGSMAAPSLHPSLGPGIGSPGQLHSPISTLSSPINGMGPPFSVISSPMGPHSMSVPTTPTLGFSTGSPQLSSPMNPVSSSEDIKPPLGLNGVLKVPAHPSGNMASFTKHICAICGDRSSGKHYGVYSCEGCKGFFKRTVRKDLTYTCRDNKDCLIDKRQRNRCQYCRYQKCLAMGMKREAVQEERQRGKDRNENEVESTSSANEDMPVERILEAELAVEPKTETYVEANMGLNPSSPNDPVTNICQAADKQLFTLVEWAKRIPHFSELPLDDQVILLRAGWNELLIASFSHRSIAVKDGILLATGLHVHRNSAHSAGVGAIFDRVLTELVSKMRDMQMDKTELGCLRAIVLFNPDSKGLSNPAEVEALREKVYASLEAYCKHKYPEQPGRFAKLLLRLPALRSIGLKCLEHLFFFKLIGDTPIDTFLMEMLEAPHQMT
Procedure, shortened: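 Agonism is scored as an increase in the 460:530 nm beta-lactamase substrate ratio over DMSO in RXRa-UAS-bla HEK293T cells exposed for 16 h to 11 compound concentrations.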

[15] = TOX21_TR_RXR_BLA_Agonist_Followup_viability: Viability Assessment in the Tox21 Thyroid Hormone Receptor beta Retinoid X Receptor alpha (RXRa) Agonism Beta-lactamase (BLA) Follow-Up Assay (AID 2283970)
Procedure, shortened: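 Luminescent ATP read (CellTiter-Glo) after 16h exposure of RXRa-UAS-bla HEK293T cells at 37C/5% CO2. Activity normalized to DMSO; signal loss scored as reduced viability.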

Measured: outcome

O=C(c1ccccc1O)c1ccccc1O
inactive: [1] | [2] | [3] | [4] | [5] | [6]

CC(C(=O)O)c1ccc(-c2ccccc2)c(F)c1 (centres undefined)
inactive: [1] | [2] | [3] | [4] | [5] | [7] | [6] | [8] | [9]

N#CCC(=O)O
inactive: [1] | [2] | [3] | [4] | [5] | [7] | [8] | [9]

COC(=O)c1ccccc1Cl
inactive: [1] | [2] | [3] | [4] | [10] | [7]

CSCC[C@H](NC(=O)[C@H](Cc1ccc(OS(=O)(=O)O)cc1)NC(=O)[C@@H](N)CC(=O)O)C(=O)NCC(=O)N[C@@H](Cc1c[nH]c2ccccc12)C(=O)N[C@@H](CCSC)C(=O)N[C@@H](CC(=O)O)C(=O)N[C@@H](Cc1ccccc1)C(N)=O
not listed: [8] | [9] | [10]
inactive: all other assays above

O=C(O)C(=O)Nc1cccc(-c2nn[nH]n2)c1
inactive: [1] | [2] | [3] | [4] | [5] | [6]

C[N+]1(C)[C@@H]2CC(OC(=O)C(O)(c3cccs3)c3cccs3)C[C@H]1[C@@H]1O[C@@H]12 (some centres undefined)
inactive: [1] | [2] | [3] | [4] | [5] | [6]
